# From PubChem
# ADAM10 inh = ADAM10 inhibition, QFRET primary screen; O14672; AID 720582; inhibition, % at 7 µM; recombinant ADAM10, EDANS/DABCYL FRET peptide cleavage, 3 h; 370,000 tested, 0.62% active;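 active means inhibition above a per-campaign cutoff equal to the mean of compounds falling between control-based bounds plus 3 SD, cut at about 20% in these data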
# ADAM17 inh = inhibits human ADAM17; P78536; recombinant ADAM17, EDANS/DABCYL FRET peptide cleavage; inhibition, % at 6.95 µM; 370,000 tested, 0.83% active; AID 720648;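 active means inhibition above the mean of compounds lying between control limits plus 3 SD, set per campaign, cut at about 8.5% in these data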
# Target sequence (P78536 215-824 limits assumed): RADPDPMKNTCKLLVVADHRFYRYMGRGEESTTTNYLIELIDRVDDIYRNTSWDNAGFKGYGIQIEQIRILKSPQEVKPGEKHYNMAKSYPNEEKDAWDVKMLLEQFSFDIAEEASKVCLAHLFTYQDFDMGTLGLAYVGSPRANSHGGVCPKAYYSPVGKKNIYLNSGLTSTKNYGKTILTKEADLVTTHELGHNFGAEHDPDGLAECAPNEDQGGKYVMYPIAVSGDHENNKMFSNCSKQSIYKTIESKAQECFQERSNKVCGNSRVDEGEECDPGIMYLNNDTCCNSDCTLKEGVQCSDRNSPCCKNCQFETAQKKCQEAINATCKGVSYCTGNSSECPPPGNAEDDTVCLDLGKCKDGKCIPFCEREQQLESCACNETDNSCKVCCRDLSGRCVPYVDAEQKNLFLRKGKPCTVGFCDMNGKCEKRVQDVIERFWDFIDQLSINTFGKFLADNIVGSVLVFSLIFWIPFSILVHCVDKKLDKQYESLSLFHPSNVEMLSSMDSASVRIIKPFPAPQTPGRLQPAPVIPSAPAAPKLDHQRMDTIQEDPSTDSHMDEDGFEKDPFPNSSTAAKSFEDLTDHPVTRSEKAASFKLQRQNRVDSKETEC
# APOBEC3A inh = human APOBEC3A DNA deaminase inhibition; 330,000 tested, 0.41% active; AID 493011; recombinant A3A, FAM/TAMRA ssDNA deamination fluorescence; inhibition, % at 20 µM;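 active means at least 40% inhibition at 20 µM here, with at most 30% in a related deaminase screen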
# A3G deaminase = inhibitors of human APOBEC3G DNA deaminase | AID 493012 | recombinant A3G, ssDNA deamination FAM/TAMRA fluorescence | Q9HC16 | inhibition, % at 20 µM | 330,000 tested, 0.28% active;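 active means inhibition of at least 40% at 20 µM, with no more than 30% in the related APOBEC3A deaminase screen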
# NRP1-CendR mod = alters CendR peptide binding to human NRP-1; O14786; FAM-RPARPAR peptide binding to NRP-1, fluorescence polarization; inhibition, % at 25 µM; 360,000 tested, 0.85% active;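 active means inhibition or corrected inhibition above about 18%, plus a signal ratio from 0.5 to 1.5, limit read from the data, passing the limit was not always enough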
# Hits are given with their value; 0 = inactive; - = no result given. The list is not random: actives were taken first. Their share in the collection is about 2.4%.
SMILES,ADAM10 inh,ADAM17 inh,APOBEC3A inh,A3G deaminase,NRP1-CendR mod
CCC(=O)OCCCN1CCC2(CCC(c3ccccc3)CC2)C1=O (stereo not given),0,0,-,-,-
O=C1C=C(c2cccc3c2Oc2ccccc2S3)C[C@@H](c2ccc3c(c2)OCO3)C1,0,0,-,-,-
O=S(=O)(NC1CCCCCCC1)c1ccc(F)cc1,0,0,0,0,0
O=C(CSc1nnc(CNc2ccc(F)cc2)o1)N1c2ccccc2Sc2ccccc21,24,0,0,0,0
COc1cccc(CNC(=O)[C@H]2CCCN2C(=O)[C@H]2CCCN2C(=O)c2cccs2)c1,0,0,-,-,-
Cc1cccc(OCCn2c(-c3ccco3)nc3ccccc32)c1,0,0,0,0,28
CCC1(CC)NC(=O)N(CC(=O)OCC(=O)Nc2cc(OC)ccc2OC)C1=O,0,0,0,0,24
COc1ccccc1-n1c(SCC(=O)N2CCCC2)nnc1-c1ccccc1,0,0,0,0,21
Cc1nc(Nc2ccc(S(N)(=O)=O)cc2)oc1C,0,0,0,0,25.9
CNCCCNC(=O)c1ccc(/C=N/O)nc1,0,0,0,0,0
Cc1cc(/C=C(\C#N)C(=O)OCC(=O)Nc2ccc(OC(F)F)cc2)c(C)n1CC(C)C,0,0,0,0,0
Cc1cc(NS(=O)(=O)c2ccc(NC(=O)CCCC(=O)O)cc2)nc(C)n1,0,0,0,0,45
COCc1c(C(=O)OCC(=O)NCCc2ccc(S(N)(=O)=O)cc2)oc2ccccc12,0,0,0,0,21
CCN1CCN(c2nc3c(c(=O)[nH]c(=O)n3C)n2Cc2ccccc2F)CC1,0,0,0,0,30.0
CCOc1cc(C(=S)N2CCOCC2)ccc1OS(=O)(=O)c1ccc(OC)cc1,0,0,0,0,30
COc1ccc(N2C[C@@]3(O)CC[C@@H](O)[C@@H](OC)[C@@H]3[C@@]2(C)[C@H](O)CC=C(C)C)cc1,0,0,-,-,-
Cc1cc(NC(=O)c2ccc(Cl)cc2Cl)n(-c2ccccc2)n1,0,0,0,0,18
S=c1[nH]nc(-c2cc(-c3ccccc3)n[nH]2)n1/N=C/C=C/c1ccccc1,0,0,0,0,0
COc1ccc(Cc2[nH]n3c(=O)cc(C(C)C)nc3c2-c2ccccc2)cc1,0,0,0,0,18.1
COCC(=O)Nc1ccc2c(c1)C(=O)N(C)[C@@H]1CC[C@@H](CC(=O)OC)O[C@H]1CO2,0,0,-,-,-
F[B-](F)(F)c1cncnc1,0,0,-,-,-
Cc1ccc(Sc2ncccc2[N+](=O)[O-])cc1,0,0,0,0,0
CC1=NN(c2ccccc2)C(=O)/C1=C/c1ccc(Cl)cc1,24.7,0,0,0,0
COc1ccccc1Nc1nc(Cl)nc(Nc2ccccc2OC)n1,0,0,0,0,26
CS(=O)(=O)N(CC(=O)N1CCN(c2cccc(Cl)c2)CC1)C1CCCCC1,0,0,0,0,19
SMILES,ADAM10 inh,ADAM17 inh,APOBEC3A inh,A3G deaminase,NRP1-CendR mod
CC(C)C[C@H](NC1(C(=O)NC2CCCCC2)CCCCC1)C(=O)NCC(c1ccccc1)c1ccccc1,0,0,-,-,-
O=[N+]([O-])c1ccc(OC2OCC(O)C(O)C2O)cc1 (stereo not given),0,0,-,-,-
CC(=O)Nc1ccccc1OCC(=O)NC(C)c1ccccc1 (stereo not given),0,0,0,0,0
COc1ccccc1NC(=S)NCCc1ccccc1,0,0,0,0,30
NC(=O)N1c2ccccc2CC(=O)c2ccccc21,0,0,0,0,34.8
COc1cccc(CNC(=S)OC2CCC23CCC(c2ccccc2)CC3)c1 (stereo not given),0,0,-,-,-
CCOC(=O)N1CCN(C(=O)c2cnn3c(C(F)F)cc(-c4ccc(C)cc4)nc23)CC1,0,0,0,0,19.7
O=Cc1c(Nc2cccc(C(F)(F)F)c2)nc2ccccn2c1=O,0,0,0,0,0
COC(=O)[C@H](CC(C)C)NS(=O)(=O)N(Cc1ccccc1)[C@@H](CC(C)C)C(=O)OC,0,0,0,0,28
Nc1ccc(F)c(CN2CCN(c3ncc(Cc4ccccc4)cn3)CC2)c1,0,0,-,-,-
CC1(C(=O)NCc2cccc3ccccc23)CCN1Cc1cccc2c1OCO2 (stereo not given),0,0,-,-,25.5
Clc1cccc(CSc2nnc(-c3c[nH]c4ccccc34)o2)c1,21,0,0,0,0
O=C(O)c1cccc(S(=O)(=O)N2CCN(C(c3ccccc3)c3ccccc3)CC2)c1,0,0,0,0,36
COc1ccc(CN2C(=O)[C@]3(NCCc4c3[nH]c3ccc(OC)cc43)c3cc(Br)ccc32)cc1,0,0,-,-,-
O=C1c2ccccc2C(=O)c2c(/C=C/N3CCCCC3)ccnc21,0,0,-,-,80
CC(C)CNc1cccc2c1S(=O)(=O)N[C@@H](C)CO2,0,0,-,-,-
O=S1(=O)c2ccc(Br)cc2OC[C@H](Cc2ccccc2)N1Cc1cn(Cc2ccc(C(F)(F)F)cc2)nn1,0,0,-,-,-
CC1(c2ccc(Cl)cc2)NC(=O)N(CC(=O)Nc2ccc3c(c2)OCO3)C1=O (stereo not given),0,0,-,-,35
CCOC(=O)C1CCN(C(=O)c2ccc(Cl)c(S(=O)(=O)N3CCCC3)c2)CC1,0,0,0,0,30
CC(=O)Nc1sc2c(c1-c1nc3ccccc3s1)CCN(C(C)C)CC2,0,0,-,-,-
Cc1ccc(-n2c(-c3ccco3)nc3c(cnn3-c3ccc(C)cc3)c2=O)cc1,0,0,0,0,35
CC(C)=CCNc1ncnc2c1c(C#N)cn2C1OC(CO)C(O)C1O (stereo not given),0,0,-,-,26
CCOc1cc(NC(=S)NC)c(OCC)cc1NC(=O)c1ccc(OC)cc1,0,0,0,0,20.6
CCc1c(-c2ccc(Br)cc2)ncn1CCc1ccccc1OC,0,0,-,-,-
O=C(Nc1ccccc1N1CCOCC1)c1ccc(N2CCCC2=O)cc1,0,0,0,0,25
SMILES,ADAM10 inh,ADAM17 inh,APOBEC3A inh,A3G deaminase,NRP1-CendR mod
Cc1ccc(C(=O)CCC(=O)Nc2cccc(C(F)(F)F)c2)cc1C,0,0,0,0,0
CC1(C)C(C=C(Cl)Cl)C1C(=O)Nc1ccc([N+](=O)[O-])cc1 (stereo not given),25.0,11.5,-,-,-
COc1cccc2c1cc1c(=O)n(CC(=O)N3CCCC3)nc(C)n12,0,0,-,-,0
O=C(C1=C[C@H](c2coc3ccccc3c2=O)C[C@H](OCCCCO)O1)N1CCOCC1,0,0,0,0,0
CCN1CCN(CC2CC3C=CC2C3)CC1 (stereo not given),0,0,0,0,31
CC(Oc1ccc(Cl)cc1Cl)C(=O)Nc1cccnc1 (stereo not given),0,0,0,0,26
